Screening results: PubChem BioAssay, several laboratories
tim10-1 inh = growth inhibitors of tim10-1 mutant yeast, primary screen, luminescence, uHTS. S. cerevisiae tim10-1 ts strain growth, BacTiter-Glo, 24 h. inhibition, % at 20 µM. 330,000 tested, 2.2% active. AID 463190, 2010;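 active means inhibition of at least 40%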;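 further: mutant grown at 25 °C; 0% = DMSO wells with yeast and 100% = wells holding no yeast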
TIM10 inh = growth inhibitors of isogenic TIM10 control yeast, primary screen, counter-screen for tim10-1 yeast inhibitor project, luminescence, uHTS | 330,000 tested, 1.4% active | S. cerevisiae TIM10 strain growth, BacTiter-Glo luminescence, 24 h | AID 463195, 2010 | inhibition, % at 10 µM;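 active means inhibition of 40% or more at the single tested concentration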;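 further: wild-type TIM10 isogenic control strain grown at permissive 25 °C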
NALP3 yeast inh = NALP3 inflammasome inhibitors in reconstituted yeast, primary screen, luminescence, uHTS; Yeast reconstituted NLRP3/ASC/caspase-1, beta-gal luminescence, 24 h; inhibition, % at 10 µM; 330,000 tested, 0.39% active; AID 2825, 2010;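 active means inhibition of 50% or more; inactive means inhibition below 50%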;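 further: plate controls were induced DMSO wells for no effect and uninduced yeast grown without galactose for full effect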
PfHsp90 yeast 2 = growth inhibition of PfHsp90-expressing yeast, primary screen, antimalarial PfHsp90 inhibitor project, S. cerevisiae, BacTiter-Glo luminescence, single point, set 2. BacTiter-Glo ATP, 48 h; yeast lacking PDR1 and PDR3 efflux regulators. inhibition, % at 9.4 µM. 310,000 tested, 0.32% active. AID 504621, 2011;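 active means every replicate shows inhibition above about 80%, whatever the replicate mean, limit read from the data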;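 further: 0% = DMSO neutral controls and 100% = 20 µM radicicol positive controls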
tim23-1 inh = growth inhibitors of tim23-1 mutant yeast, primary screen, luminescence, uHTS. 330,000 tested, 1.3% active. AID 463212, 2010. inhibition, % at 20 µM. S. cerevisiae tim23-1 growth, BacTiter-Glo luminescence, 24 h;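 active means growth inhibition of the mutant yeast at or above 50%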;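 further: temperature-sensitive mutant grown at 25 °C; plate controls were DMSO-treated mutant yeast for no effect and medium wells lacking yeast for full effect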
SKKanGAS inh = S. pyogenes SKKanGAS growth inhibitors in kanamycin, primary screen, streptokinase expression inhibitor project, SKKanGAS strain, BacTiter-Glo luminescence; 6 h; inhibition, % at 7.5 µM; 300,000 tested, 1.3% active; AID 1662, 2009;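 active means mean replicate score, as percent of positive control median, at least 50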;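 further: strain carries kanamycin resistance gene driven by streptokinase promoter and grows in 40 µg/ml kanamycin; loss of luminescence reflects streptokinase promoter inhibition or plain growth inhibition; 0% = median of DMSO wells and 100% = positive control at its reference dose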
* hit, by the source's call; . = no result shown. A selection: hits, their analogues and other compounds. The true share with any hit is near 4.5%.

SMILES	tim10-1 inh	TIM10 inh	NALP3 yeast inh	PfHsp90 yeast 2	tim23-1 inh	SKKanGAS inh
O=C(NNC(=O)c1ccccc1O)c1ccco1	-13	-11	10	-18	4	5
Fc1ccc2c(c1)C1C=CCC1C(c1cc3c(cc1Br)OCO3)N2 (stereo not given)	35	12	2	22	27	73*
Cc1ccc(CN2CCN(/N=C/c3cc(Br)cc(Br)c3O)CC2)c(C)c1	6	-9	9	2	33	-8
COc1cc2c(cc1OC)C(c1cc(OC)c(OC)c(OC)c1)C1(O)C(=O)OCC1(O)C2 (stereo not given)	.	.	.	3	.	.
C/C(=C/CCC(C)C1CCC2(C)C3CCC4C(C)(C)C(=O)CCC4(C)C3=CCC12C)C(=O)O (stereo not given)	.	.	.	.	.	105*
Cc1ccccc1OCC(=O)Nc1c2c(nn1C(C)(C)C)CS(=O)(=O)C2	7	-2	3	6	-3	-10
OCCCCC#Cc1c(-c2ccsc2)sc2ccccc12	33	14	16	-112	39	65*
CCOC(=O)N/N=C\c1ccc(C)s1	12	8	19	0	5	-1
CCCCNc1c(-c2ccc(SC(C)CC)c(OC)c2)nc2ccc(C)cn12 (stereo not given)	34	0	25	-13	-1	72*
COc1ccc2c(c1)[C@H]1[C@H](CO2)[C@H](c2ccccc2)[C@]2(C)C(=O)N(CC3CCCO3)CC(=O)N12 (stereo not given in full)	3	12	11	17	8	.
Cc1ccc(S(=O)(=O)N/N=C/c2c[nH]c3ccccc23)cc1	0	-2	5	-17	8	-12
N/C(=N\OC(=O)c1ccc2c(c1)OCO2)c1ccncc1	13	-5	-7	5	-1	-3
COc1ccc(CCNC(=O)C2CC(=O)N(C3CCCCC3)C2)cc1OC (stereo not given)	-15	2	19	-14	6	-1
CN(C)c1ncc(C2=C(Cl)C(=O)C(N3CCCC3)=C(Cl)C2=O)s1	18	19	18	9	11	77*
CCCCOc1ccc(OC(=O)Nc2cc(Cl)ccc2OC)cc1	13	12	19	4	17	14
O=C(/C=C/c1ccccc1)NCCS(=O)(=O)N1CCN(c2ccccc2F)CC1	14	7	27	.	10	11
COc1ccc(/C=C/c2ccc3c(Br)ccc(O)c3n2)cc1	7	16	8	-11	3	85*
COc1cc(/C=C/c2ccc3cccc(O)c3n2)cc(Cl)c1OC	39	10	6	-14	18	107*
COc1ccc(NC(=O)CN(C)C(=O)/C=C/c2cn(-c3ccccc3)nc2-c2ccc(F)cc2)cc1	13	6	39	-60	7	63*
CCCCc1nc2cc(C(=O)N3CCC(OCCOC)CC3)ccc2o1	3	7	-3	-16	-8	63*
O=C1CC(SC(=Nc2ccccc2)Nc2ccccc2)C(=O)N1c1ccc(Cl)c(Cl)c1 (stereo not given)	21	11	0	-3	1	72*
Cc1cccc(NC2=Nc3ccccc3N3C2=Nc2c(c(C)nn2-c2ccccc2)C3c2ccc(O)c(O)c2)c1 (stereo not given)	6	11	11	-33	-2	99*
CCC(CC)Nc1ccc(C(CC(N)=O)NC(=O)c2ccccc2)cc1[N+](=O)[O-] (stereo not given)	-3	-6	15	1	4	5
CC(C)C[C@H](NC(=O)c1nc[nH]c1C(=O)NC1CCN(C(=O)OC(C)(C)C)CC1)C(=O)OCc1ccccc1	17	27	15	-14	23	73*
CCCc1ccc(-c2cc(N)n[nH]2)cc1	21	14	-5	9	11	113*
O=C(Nc1cccc(-c2cnc3ccccc3n2)c1)c1ccco1	22	34	22	20	22	7
